The nature of experiment [1]: qHTS of pediatric cancer cell lines to identify multiple opportunities for drug repurposing: Primary screen for RD cells (AID 1347104). Also: nearly all actives have a fitted effect of over 55% in size. A digest of the protocol: (§1)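 Cells plated at 500-1,000/well in growth medium, compounds added after 5 h. MIPE tested at 11 points (from 0.78 nM), NPC at 8 points (from 0.59 nM). CellTiter-Glo luminescence after 48 h; concentration-response curves from primary screen.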

A short description of experiment [2]: qHTS of pediatric cancer cell lines to identify multiple opportunities for drug repurposing: Primary screen for control Hh wild type fibroblast cells (AID 1347106). Also: nearly all actives have a fitted effect of over 55% in size. A digest of the protocol: (§2)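 Cells (500-1,000/well) in growth media were settled 5 h at 37 degrees C, then given compounds for 48 h. Viability was read as CellTiter-Glo luminescence. Primary runs used MIPE at 11 points (0.78 nM-46 µM) and NPC at 8 points (0.59 nM-46 µM); follow-ups used 11 points.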
On the technique in general: In qHTS, concentration-response curves come from the screen itself.

The nature of experiment [3]: qHTS of pediatric cancer cell lines to identify multiple opportunities for drug repurposing: Primary screen for Rh30 cells (AID 1347107). Also: nearly all actives have a fitted effect of over 75% in size. The method, boiled down: as §2
A short description of experiment [4]: qHTS of pediatric cancer cell lines to identify multiple opportunities for drug repurposing: Primary screen for Rh41 cells (AID 1347108). Also: nearly all actives have a fitted effect of over 70% in size. The method, boiled down:
as §1

The nature of experiment [5]: qHTS of pediatric cancer cell lines to identify multiple opportunities for drug repurposing: Primary screen for MG 63 (6-TG R) cells (AID 1347105). Also: nearly all actives have a fitted effect of over 50% in size. A digest of the protocol:
as §1

Experiment [6] can be described thus: qHTS of pediatric cancer cell lines to identify multiple opportunities for drug repurposing: Confirmatory screen for NB1643 cells (AID 1347109). Also: nearly all actives have a fitted effect of over 45% in size. A digest of the protocol: as §2
The nature of experiment [7]: qHTS of pediatric cancer cell lines to identify multiple opportunities for drug repurposing: Confirmatory screen for A673 cells (AID 1347110).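 Also: cells exposed to compound for 48 h before the viability read; nearly all actives have a fitted effect of over 65% in size.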 The method, boiled down: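 A673 cells seeded at 500-1,000 cells/well, rested 5 h, then dosed; primary MIPE 11-point (0.78 nM to 46 µM), NPC (0.59 nM to 46 µM); confirmatory 11-point. CellTiter-Glo luminescence after 48 h.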
The nature of experiment [8]: qHTS of pediatric cancer cell lines to identify multiple opportunities for drug repurposing: Confirmatory screen for SK-N-MC cells (AID 1347111).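 Also: cells exposed to compound for 48 h before the readout; nearly all actives have a fitted effect of over 70% in size.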 A digest of the protocol: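 Metabolically active cells were quantified by ATP-dependent luminescence (CellTiter-Glo, 15 min at room temperature) following 48 h treatment. Cells had been plated at 500-1,000 per well and settled for 5 h beforehand.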

Experiment [9] can be described thus: qHTS of pediatric cancer cell lines to identify multiple opportunities for drug repurposing: Confirmatory screen for BT-12 cells (AID 1347112). Also: nearly all actives have a fitted effect of over 55% in size. The method, boiled down: as §2
Experiment [10] can be described thus: qHTS of pediatric cancer cell lines to identify multiple opportunities for drug repurposing: Confirmatory screen for DAOY cells (AID 1347114). Also: nearly all actives have a fitted effect of over 65% in size. A digest of the protocol:
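Viability measured as metabolically active cells via CellTiter-Glo luminescence following 48 hours of compound exposure, 11-point dilutions in confirmatory testing. 500-1,000 cells/well plated 5 hours before dosing; controls were DMSO and 2.3 µM bortezomib.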

The structures appear in SMILES notation. Records with an inconclusive call do not appear. Activity calls are given as the source filed them. Calls follow the shape of the dose curve; as a rule, active = well fitted curve in the direction sought with a large enough effect; inconclusive = small, poorly fitted or top-dose-only effect, or another doubt; inactive = no such curve, though single readings can be large; an effect the other way counts as inactive or inconclusive.
Potency is read from the fitted curve at half-maximal effect.

Consider `CC(=O)Nc1ccc(OC[C@](C)(O)C(=O)Nc2ccc([N+](=O)[O-])c(C(F)(F)F)c2)cc1`, for which the Potency result in experiment [1], in [2], in [3] and in experiment [4] was “inactive” in each case.

As for `CC1=C(O)C(=O)C=C2C1=CC=C1[C@@]2(C)CC[C@@]2(C)[C@@H]3C[C@](C)(C(=O)O)CC[C@]3(C)CC[C@]12C`, the Potency in [1] is 1320 nM (active); in experiment [5], 935 nM (active); in experiment [3] it was 4690 nM (active); in [4] it was 1480 nM (active); in experiment [6] it was 2080 nM (active); in experiment [7], 1310 nM (active). Besides, the Potency in [8] was 1170 nM (active); in experiment [9], 3290 nM (active); in experiment [10], 1650 nM (active).

Regarding `Cc1ccccc1-n1c(Cn2cnc3c(N)ncnc32)nc2cccc(C)c2c1=O`, the Potency in experiment [1] was 2350 nM (active); in experiment [5], 148 nM (active); in experiment [4], 590 nM (active). Further, the Potency result in experiment [6], in [7], in [8] and in [9] was “inactive” throughout.

As to `CCC1(CCC(C)C)C(=O)NC(=O)NC1=O`, the Potency result in [1], in experiment [5], in experiment [3] and in experiment [4] was “inactive” each time.

As to `c1ccc(CCCN2CCN(CCOC(c3ccccc3)c3ccccc3)CC2)cc1`, in experiment [1], the Potency is 29600 nM (active). Further, the Potency result in experiment [2] is “inactive”.

For the compound `CCCN(CCC)c1c([N+](=O)[O-])cc(S(N)(=O)=O)cc1[N+](=O)[O-]`, the figures for the Potency in experiment [1], in experiment [5] and in [4] were 38600 nM (active), 48600 nM (active) and 38600 nM (active), respectively.

As to `COc1ccc(CC2NCCc3cc(OC)c(OC)cc32)cc1OC` (configuration not stated), the Potency entry in experiment [1], in experiment [2], in experiment [3] and in experiment [4] was “inactive” throughout.

Take `CC(O)CN1CCN(CC(=O)[O-])CCN(CC(=O)[O-])CCN(CC(=O)[O-])CC1.[Gd+3]` (configuration not stated): the Potency result in experiment [1], in experiment [2], in experiment [3] and in [4] was “inactive” in each case.

As for `CC[C@@H]1[C@@H](C)O[C@@](O)([C@@H](C)[C@H](O)[C@H](C)[C@H]2OC(=O)C=CC=C[C@@H](C)[C@@H]([C@@H](C)[C@@H](O)[C@H](C)[C@@]3(O)C[C@H](O[C@H]4C[C@H](O)[C@H](O)[C@H](C)O4)[C@H](CC)[C@@H](C)O3)OC(=O)C=CC=C[C@@H]2C)C[C@H]1O[C@H]1C[C@H](O)[C@H](O)[C@H](C)O1`, the Potency in experiment [1] was 264 nM (active); in experiment [5], 590 nM (active); in experiment [3], 935 nM (active); in experiment [4], 743 nM (active). Besides, the Potency result in [6], in [8] and in [9] was “inactive” in each case.

Turning to `O=C(O)COc1nc(Cl)c(Cl)cc1Cl`, the Potency entry in experiment [1], in experiment [5], in experiment [3], in experiment [4], in experiment [9] and in [10] was “inactive” throughout. Moreover, the Potency in [7] is 2180 nM (active).

On to `N#C[C@H](O[C@@H]1O[C@H](CO[C@@H]2O[C@H](CO)[C@H](O)[C@H](O)[C@H]2O)[C@H](O)[C@H](O)[C@H]1O)c1ccccc1`, for which, in [1], the Potency is 33200 nM (active). The Potency result in experiment [2] is “inactive”.

As to `CC[C@H]1C=CC=CC[C@@H](C)[C@H](O)[C@@](C)(O)C(=O)[C@@H](C)[C@H](O)[C@@H](C)C(=O)[C@@H](C)[C@H](O)[C@@H](C)C=CC(=O)O[C@@H]2[C@@H](C)[C@H](CC1)O[C@]1(CC[C@H](C)[C@H](C[C@@H](C)O)O1)[C@H]2C`, the Potency in experiment [1] is 23500 nM (active); in [8] it was 233 nM (active); in experiment [10], 3.7 nM (active). Also, the Potency result in [2] and in experiment [3] was “inactive” throughout.

As to `O=C(Nc1ccncc1)C(=O)c1cn(Cc2ccc(Cl)cc2)c2ccccc12`, the Potency was 46.9 nM (active) in experiment [1]; 74.3 nM (active) in [4]; 465 nM (active) in experiment [6]; 414 nM (active) in experiment [7]; 329 nM (active) in experiment [8]; 293 nM (active) in experiment [10]. Moreover, the Potency result in [2] and in experiment [3] was “inactive” each time.

For `S=C(SSC(=S)N1CCCCC1)N1CCCCC1`, the figures for the Potency in experiment [1], in experiment [2] and in experiment [7] were 29.9 nM (active), 1060 nM (active) and 10400 nM (active), respectively. The Potency result in [3] was “inactive”.

For `NC1CC1c1ccccc1` (configuration not stated), the Potency result in experiment [1], in [2], in experiment [3] and in experiment [4] was “inactive” in each case.

On to `CC(C)(C)C(O)C(Oc1ccc(Cl)cc1)n1cncn1` (configuration not stated), for which the Potency result in experiment [1], in experiment [3], in experiment [4], in [6], in experiment [7] and in [8] was “inactive” each time. For the same compound, the Potency result in experiment [9] and in [10] was “inactive” in each case.

For `CC1(N2CCC(n3c([C@@H]4CCCNC4)nc4ccccc43)CC2)CCCCCCC1`, the Potency in experiment [1] is 13200 nM (active). Besides, the Potency entry in experiment [3] and in [4] was “inactive” in each case.

For `COc1ccc2c(c[n+](C)c3c4cc5c(cc4ccc23)OCO5)c1OC`, the Potency was 10500 nM (active) in [1], 26400 nM (active) in experiment [2], 20900 nM (active) in experiment [3] and 10500 nM (active) in experiment [4].

As to `CC(C)[C@]12O[C@@H]1[C@@H]1O[C@]13[C@]1(O[C@H]1C[C@@H]1C4=C(CC[C@@]13C)C(=O)OC4)[C@H]2O`, the Potency in experiment [1] is 1 nM (active); in experiment [4] it was 52600 nM (active); in experiment [7], 92.8 nM (active); in experiment [8], 46.5 nM (active); in experiment [9], 36.9 nM (active); in experiment [10], 208 nM (active). For the same compound, in experiment [3], the Potency entry is “inactive”.

On to `COC(C)(C)CCCC(C)C/C=C/C(C)=C/C(=O)OC(C)C` (configuration not stated), for which the Potency result in experiment [1], in [2], in [3] and in experiment [4] was “inactive” in each case.

For the compound `C#CC1(O)CCC2C3CCC4=CC(=O)CCC4(C)C3CCC21C` (configuration not stated), the Potency result in experiment [1], in [2], in experiment [3] and in experiment [4] was “inactive” each time.

For the compound `Cc1cc(O)ccc1Cl`, the Potency result in experiment [1], in experiment [2], in experiment [3] and in experiment [4] was “inactive” throughout.

With `O=[N+]([O-])/N=C1\NCCN1Cc1ccc(Cl)nc1`, the Potency entry in experiment [1], in [2], in [3] and in experiment [4] was “inactive” in each case.

For the compound `O=c1cccc2n1CC1CNC[C@H]2C1`, the Potency is 18700 nM (active) in experiment [1] and 11800 nM (active) in [4].

In the case of `CC1(C)CC/C(=C/c2ccc(Cl)cc2)C1(O)Cn1cncn1` (configuration not stated), the Potency entry in experiment [1], in experiment [2], in experiment [3] and in experiment [4] was “inactive” each time.

For the compound `O=C(N[C@H]1CN2CCC1CC2)c1ccc(Cl)cc1`, the Potency in experiment [1] is 26400 nM (active); in [6], 16500 nM (active); in [7] it was 1650 nM (active); in experiment [8], 1170 nM (active). For the same compound, the Potency result in [9] and in [10] was “inactive” throughout.

As for `CC(=O)[O][Hg][c]1ccccc1`, the Potency in [1] was 944 nM (active); in experiment [3], 2660 nM (active); in [4], 1060 nM (active); in experiment [6], 1470 nM (active); in [7], 1040 nM (active); in experiment [8], 827 nM (active). Moreover, in experiment [9], the Potency is 4650 nM (active).

As for `COc1ccc(C(=O)c2c(C)n(CCN3CCOCC3)c3cc(I)ccc23)cc1`, the Potency in experiment [1] is 18700 nM (active); in [4], 18700 nM (active); in experiment [7], 26100 nM (active); in experiment [10] it was 18500 nM (active). In addition, the Potency entry in [3] is “inactive”.

Regarding `C[C@H]1CCCC=CC2C[C@H](O)C[C@@H]2[C@H](O)C=CC(=O)O1` (some centres not stated), the Potency in experiment [1] is 1 nM (active); in [6], 131 nM (active); in experiment [7], 414 nM (active); in [8] it was 104 nM (active); in experiment [9], 165 nM (active). Further, the Potency entry in [3] is “inactive”.

The values above are taken from PubChem BioAssay (NCATS).
